Measured values: PubChem BioAssay (NCI)
About 79,000 compounds went through this panel and 15% of them were active in at least one assay; those are over-represented in the sample as a whole. Activity calls are given as the source filed them. Cut-off read from the data, not from the text of the source: active = growth inhibition above about 70%; inactive = the rest.

Legend:
[1] = NCI Yeast Anticancer Drug Screen. Data for the rad52 strain (AID 147);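 note: 0% = growth of vehicle-treated control cultures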; details: S. cerevisiae rad52 mutant growth inhibition, hits give high values
Procedure, shortened: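 Growth of repair-deficient yeast cells was compared between compound-treated and vehicle-treated cultures to give percent inhibition.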

[2] = NCI Yeast Anticancer Drug Screen. Data for the rad50EPP+ strain (AID 151);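 note: 0% = growth of vehicle-treated control cultures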; details: S. cerevisiae rad50 mutant strain, hits give high values
Procedure, shortened: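 Measured: growth inhibition of rad50EPP+ yeast. Reference: vehicle-treated controls. Screen uses strains with defined genetic alterations in DNA damage repair or cell cycle control.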

[3] = NCI Yeast Anticancer Drug Screen. Data for the mgt1 strain (AID 153); details: S. cerevisiae mgt1 mutant growth inhibition, hits give high values
Procedure, shortened: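 Compounds were applied to mgt1 mutant yeast, and growth was then compared against vehicle-treated control cultures to give percent inhibition.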

[4] = NCI Yeast Anticancer Drug Screen. Data for the rad50 strain (AID 155);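 note: 0% = growth of vehicle-only cultures of the same strain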; details: S. cerevisiae rad50 strain growth inhibition, hits give high values
Procedure, shortened: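 Cells are treated with compound, grown, and their growth is then scored against vehicle-only cultures of the same repair-deficient yeast strain.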

[5] = NCI Yeast Anticancer Drug Screen. Data for the mec2-1 strain (AID 157); details: S. cerevisiae mec2-1 strain, hits give high values
Procedure, shortened: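 Compounds were applied to mec2-1 yeast cells. Their growth was then compared with that of vehicle-treated cultures to give growth inhibition.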

[6] = NCI Yeast Anticancer Drug Screen. Data for the rad14 strain (AID 159);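 note: 0% = growth of vehicle-treated control cultures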; details: S. cerevisiae rad14 strain growth inhibition, hits give high values
Procedure, shortened: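 Readout: yeast growth inhibition, referenced to vehicle-only cultures. Strain bears a defined alteration in DNA damage repair.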

[7] = NCI Yeast Anticancer Drug Screen. Data for the sgs1 mgt1 strain (AID 161);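 note: 0% = growth of cultures given vehicle only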; details: S. cerevisiae sgs1 mgt1 strain, hits give high values
Procedure, shortened: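 Compounds are added to genetically altered yeast, and growth is compared with cultures given vehicle alone to give percent inhibition.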

[8] = NCI Yeast Anticancer Drug Screen. Data for the CLN2oe strain (AID 163);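 note: 0% = growth of vehicle-only control cultures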; details: S. cerevisiae CLN2oe strain, hits give high values
Procedure, shortened: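 Cells of an engineered yeast line with disturbed cell-cycle regulation are treated with compound. Inhibition of growth is then calculated relative to the vehicle-treated reference.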

[9] = NCI Yeast Anticancer Drug Screen. Data for the cln2 rad14 strain (AID 165);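 note: 0% = growth equal to vehicle treated cultures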; details: S. cerevisiae cln2 rad14 strain, hits give high values
Procedure, shortened: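 Strain: cln2 rad14 yeast, altered in cell cycle control and DNA damage repair. Read-out: growth inhibition vs vehicle.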

[10] = NCI Yeast Anticancer Drug Screen. Data for the bub3 strain (AID 167); details: S. cerevisiae bub3 mutant strain, hits give high values
Procedure, shortened: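 Part of a panel of yeast mutants defective in DNA damage repair or cell cycle regulation. Each strain is grown with compound, and inhibition is calculated relative to solvent-treated cultures.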

[11] = NCI Yeast Anticancer Drug Screen. Data for the wt2 strain (AID 169);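 note: 0% = growth of vehicle-treated yeast cultures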; details: S. cerevisiae wt2 strain growth inhibition, hits give high values
Procedure, shortened: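 Growth of compound-treated yeast is measured and expressed as inhibition relative to vehicle-only controls.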

[12] = NCI Yeast Anticancer Drug Screen. Data for the mlh1 strain (AID 171);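 note: 0% = growth of vehicle-treated control cultures of the same strain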; details: S. cerevisiae mlh1 strain growth inhibition, hits give high values
Procedure, shortened: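 Test agents were incubated with yeast bearing a defined DNA damage repair or cell cycle control alteration; values are growth inhibition normalised to vehicle-treated cultures.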

[13] = NCI Yeast Anticancer Drug Screen. Data for the sgs1 strain (AID 173);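 note: 0% = growth of vehicle-only control cultures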; details: S. cerevisiae sgs1 mutant, hits give high values
Procedure, shortened: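 Strain with an altered DNA repair or cell cycle pathway exposed to compound. Growth then measured. Value = inhibition versus vehicle control.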

[14] = NCI Yeast Anticancer Drug Screen. Data for the mlh1 rad18 strain (AID 175); details: S. cerevisiae mlh1 rad18 strain growth inhibition, hits give high values
Procedure, shortened: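 A repair-deficient yeast strain is exposed to test compound, and growth is scored relative to vehicle-treated controls.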

[15] = NCI Yeast Anticancer Drug Screen. Data for the rad18 strain (AID 177); details: S. cerevisiae rad18 mutant growth inhibition, hits give high values
Procedure, shortened: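 DNA-repair-defective yeast; compound treatment; growth inhibition scored against vehicle.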

[16] = NCI Yeast Anticancer Drug Screen. Data for the wt1 strain (AID 149);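 note: 0% = growth of vehicle-treated wt1 cultures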; details: S. cerevisiae wt1 strain (SPY 50644) growth inhibition, hits give high values
Procedure, shortened: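 The wt1 strain was treated with compounds, and growth was compared with vehicle-treated cultures to give inhibition.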

[17] = at 5.0 µM (retest, dose inferred, filed as 0.5)
[18] = at 50.0 µM (retest, dose inferred, filed as 5.0)

Measured: growth inhibition

O=C(Nc1ccc(Cl)cc1)OCC#CCCl
active: [2]; at 1.2 µM 76% | [2]; at 3.7 µM 92% | [2]; at 11.0 µM 97% | [2]; at 33.0 µM 98% | [2]; at 100.0 µM 98% | [3]; at 1.2 µM 89% | [3]; at 3.7 µM 96% | [3]; at 11.0 µM 98% | [3]; at 33.0 µM 98% | [3]; at 100.0 µM 98% | [7]; [17] 96% | [7]; [18] 98% | [7]; at 50.0 µM 96.7% | [11]; at 1.2 µM 95% | [11]; at 3.7 µM 98% | [11]; at 11.0 µM 99% | [11]; at 33.0 µM 99% | [11]; at 100.0 µM 99% | [12]; at 1.2 µM 83% | [12]; at 3.7 µM 94% | [12]; at 11.0 µM 97% | [12]; at 33.0 µM 98% | [12]; at 100.0 µM 98% | [13]; at 1.2 µM 93% | [13]; at 3.7 µM 96% | [13]; at 11.0 µM 98% | [13]; at 33.0 µM 98% | [13]; at 100.0 µM 98%
inactive: [1]; at 1.2 µM 5% | [1]; at 3.7 µM -1% | [1]; at 11.0 µM 15% | [1]; at 33.0 µM 16% | [1]; at 100.0 µM 27% | [4]; at 1.2 µM -4% | [4]; at 3.7 µM -9% | [4]; [17] 8% | [4]; at 11.0 µM -6% | [4]; at 33.0 µM 15% | [4]; [18] 7% | [4]; at 50.0 µM 10.9% | [4]; at 100.0 µM 28% | [5]; at 1.2 µM 3% | [5]; at 3.7 µM 3% | [5]; [17] 6% | [5]; at 11.0 µM 4% | [5]; at 33.0 µM 2% | [5]; [18] 18% | [5]; at 50.0 µM 2.65% | [5]; at 100.0 µM 8% | [6]; at 1.2 µM 3% | [6]; at 3.7 µM 12% | [6]; at 11.0 µM -5% | [6]; at 33.0 µM -4% | [6]; at 100.0 µM 24% | [8]; at 1.2 µM -6% | [8]; at 3.7 µM -3% | [8]; at 11.0 µM -3% | [8]; at 33.0 µM 1% | [8]; at 100.0 µM 2% | [9]; [17] 5% | [9]; [18] 7% | [9]; at 50.0 µM -19.2% | [10]; at 1.2 µM -1% | [10]; at 3.7 µM 3% | [10]; [17] 4% | [10]; at 11.0 µM 4% | [10]; at 33.0 µM 3% | [10]; [18] 23% | [10]; at 50.0 µM 18.1% | [10]; at 100.0 µM 1% | [14]; [17] 9% | [14]; [18] 46% | [14]; at 50.0 µM 6.8% | [15]; at 1.2 µM -5% | [15]; at 3.7 µM 6% | [15]; at 11.0 µM 11% | [15]; at 33.0 µM 10% | [15]; at 100.0 µM 52%

CCCCCCc1cc(C(=O)OC/C(C)=N/NC(N)=O)c2ccccc2n1
inactive: [16]; at 1.2 µM -2% | [16]; at 3.7 µM 1% | [16]; at 11.0 µM -4% | [16]; at 33.0 µM -5% | [16]; at 100.0 µM -5% | [2]; at 1.2 µM -1% | [2]; at 3.7 µM -3% | [2]; at 11.0 µM -4% | [2]; at 33.0 µM 2% | [2]; at 100.0 µM 3% | [3]; at 1.2 µM -3% | [3]; at 3.7 µM -3% | [3]; at 11.0 µM -2% | [3]; at 33.0 µM -5% | [3]; at 100.0 µM -5% | [4]; at 1.2 µM -3% | [4]; at 3.7 µM -3% | [4]; [17] -3% | [4]; at 11.0 µM 0% | [4]; at 33.0 µM -4% | [4]; [18] 32% | [4]; at 50.0 µM 26.6% | [4]; at 100.0 µM -4% | [5]; at 1.2 µM -4% | [5]; at 3.7 µM -2% | [5]; [17] -6% | [5]; at 11.0 µM -6% | [5]; at 33.0 µM -3% | [5]; [18] 42% | [5]; at 50.0 µM -1.15% | [5]; at 100.0 µM -7% | [6]; at 1.2 µM 0% | [6]; at 3.7 µM 3% | [6]; at 11.0 µM 3% | [6]; at 33.0 µM 0% | [6]; at 100.0 µM -4% | [7]; [17] -4% | [7]; [18] 47% | [7]; at 50.0 µM 31% | [8]; at 1.2 µM -3% | [8]; at 3.7 µM -11% | [8]; at 11.0 µM -5% | [8]; at 33.0 µM -13% | [8]; at 100.0 µM -10% | [9]; [17] -1% | [9]; [18] 21% | [9]; at 50.0 µM -12.3% | [10]; at 1.2 µM 0% | [10]; at 3.7 µM -4% | [10]; [17] -2% | [10]; at 11.0 µM -2% | [10]; at 33.0 µM 3% | [10]; at 50.0 µM 68.5% | [10]; at 100.0 µM 5% | [11]; at 1.2 µM 0% | [11]; at 3.7 µM -1% | [11]; at 11.0 µM 0% | [11]; at 33.0 µM -2% | [11]; at 100.0 µM -4% | [12]; at 1.2 µM -3% | [12]; at 3.7 µM -4% | [12]; at 11.0 µM -4% | [12]; at 33.0 µM -5% | [12]; at 100.0 µM -5% | [14]; [17] -4% | [14]; [18] 50% | [14]; at 50.0 µM 61.4% | [15]; at 1.2 µM -1% | [15]; at 3.7 µM -2% | [15]; at 11.0 µM -4% | [15]; at 33.0 µM -7% | [15]; at 100.0 µM -7%
active: [10]; [18] 77%
